PubChem BioAssay (Tox21)
Inconclusive results are not listed. Where a call stands in place of a potency, no number is given. Calls of active or inactive are those of the source. The call rests on the fitted dose curve; in most records, active means well fitted curve in the direction sought with a large enough effect in the repeat runs; inconclusive means weak or mixed curves; inactive means no such curve, though single readings can be large; an effect the other way counts as inactive or inconclusive.

Assay: A CellTox Green Cytotoxicity Assay to monitor cytotoxicity in HepG2 cells - 32 hour (AID 1224883); further: nearly all actives have a fitted effect of over 50% in size
Settings: CellTox Green fluorescence; series mostly up to 76.8 µM
How it was run: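 Cytotoxicity was tracked as dead-cell DNA fluorescence in HepG2 cells treated with test compounds at 37 C; each time-point value comes from one kinetic series spanning 0, 8, 16, 24, 32 and 40 h.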
Potency means the concentration at half of the fitted maximal effect.

Row | Compound | Potency
1 | OC[C@H]1O[C@@H](n2cnc3c(=S)nc[nH]c32)[C@H](O)[C@@H]1O | inactive
2 | CC(C)=CCC/C(C)=C/CC/C(C)=C/C(=O)OCC(=O)[C@@]1(O)CC[C@H]2[C@@H]3CCC4=CC(=O)C=C[C@]4(C)[C@H]3[C@@H](O)C[C@@]21C | inactive
3 | Nc1nc2ccc([N+](=O)[O-])cc2s1 | 43.6 µM (active)
4 | CC(=O)NC1(c2cccc(F)c2)CCN(CC[C@@]2(c3ccc(Cl)c(Cl)c3)CN(c3ccccc3)C(=O)CO2)CC1 | 43.8 µM (active)
5 | Nc1cccc2c1CN(C1CCC(=O)NC1=O)C2=O (configuration not stated) | inactive
6 | COc1cc(Nc2c(C#N)cnc3cc(OCCCN4CCN(C)CC4)c(OC)cc23)c(Cl)cc1Cl | 9.52 µM (active)
7 | CN1CCCN=C1COC(=O)C(O)(c1ccccc1)C1CCCCC1 (configuration not stated) | inactive
8 | Cc1ccccc1S | inactive
9 | CCCCCCCCCCC(=O)O | inactive
10 | CN1CCCC(n2nc(Cc3ccc(Cl)cc3)c3ccccc3c2=O)CC1 (configuration not stated) | 23.9 µM (active)
11 | CC(=O)Nc1ccc(C)cc1C | inactive
12 | CN1C(C(=O)Nc2ccccn2)=C(O)c2sccc2S1(=O)=O | inactive
13 | CCCC(=O)C(=O)O | inactive
14 | CC(=O)Oc1ccc([N+](=O)[O-])cc1CCl | inactive
15 | CCCCOc1ccc(OCCCN2CCOCC2)cc1 | inactive
16 | CCOC(=O)c1ccc(O)c(O)c1 | inactive
17 | O=C1C(=O)c2ccccc2C(O)=C1C1CCC(c2ccc(Cl)cc2)CC1 (configuration not stated) | inactive
18 | CCC(C)(C)OC | inactive
19 | c1ccc(C[n+]2cccc3ccccc32)cc1 | inactive
20 | CC(CCC(=O)O)C(=O)O (configuration not stated) | inactive
21 | O=C=Nc1cccc(C(F)(F)F)c1 | inactive
22 | OCCOCC#CCOCCO | inactive
23 | COc1ccc(OC(=O)N(CC(=O)O)Cc2ccc(OCCc3nc(-c4ccccc4)oc3C)cc2)cc1 | inactive
24 | c1ccc2c(c1)CCc1ccccc1N2 | inactive
25 | O=C(OCC(O)CO)c1ccccc1Nc1ccnc2cc(Cl)ccc12 (configuration not stated) | 9.52 µM (active)
26 | CC(CN(C)C)C(C)(O)Cc1ccc(Cl)cc1 (configuration not stated) | inactive
27 | COc1cc(C(=O)NC2CCN(C)CC2)ccc1Nc1ncc2c(n1)N(C1CCCC1)CC(F)(F)C(=O)N2C | 25.2 µM (active)
28 | CCOC(C)=O | inactive
29 | CCOC(=O)OC(C)OC(=O)[C@@H]1N2C(=O)[C@@H](NC(=O)[C@H](N)c3ccccc3)[C@H]2SC1(C)C (some centres not stated) | inactive
30 | Cc1ccc(OC(=O)c2ccccc2O)cc1 | inactive

Assay: A CellTox Green Cytotoxicity Assay to monitor cytotoxicity in HEK293 cells - 8 hour (AID 1224884); further: nearly all actives have a fitted effect of over 35% in size
Settings: CellTox Green fluorescence; series mostly up to 76.8 µM
How it was run: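 Real-time, in one plate: 600 HEK293 cells/well with dead-cell DNA dye, pinned compound after 5 h, 37 C incubation over 40 h; viable cells give no appreciable fluorescence.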

Row | Compound | Potency
31 | OC[C@H]1O[C@@H](n2cnc3c(=S)nc[nH]c32)[C@H](O)[C@@H]1O | inactive
32 | CC(C)=CCC/C(C)=C/CC/C(C)=C/C(=O)OCC(=O)[C@@]1(O)CC[C@H]2[C@@H]3CCC4=CC(=O)C=C[C@]4(C)[C@H]3[C@@H](O)C[C@@]21C | inactive
33 | CC(=O)NC1(c2cccc(F)c2)CCN(CC[C@@]2(c3ccc(Cl)c(Cl)c3)CN(c3ccccc3)C(=O)CO2)CC1 | inactive
34 | Nc1cccc2c1CN(C1CCC(=O)NC1=O)C2=O (configuration not stated) | inactive
35 | COc1cc(Nc2c(C#N)cnc3cc(OCCCN4CCN(C)CC4)c(OC)cc23)c(Cl)cc1Cl | inactive
36 | CN1CCCN=C1COC(=O)C(O)(c1ccccc1)C1CCCCC1 (configuration not stated) | inactive
37 | CCCCCCCCCCC(=O)O | inactive
38 | CC(=O)Nc1ccc(C)cc1C | inactive
39 | CN1C(C(=O)Nc2ccccn2)=C(O)c2sccc2S1(=O)=O | inactive
40 | CC(=O)Oc1ccc([N+](=O)[O-])cc1CCl | inactive
41 | O=c1cc(-c2ccccc2)oc2cc(O)cc(O)c12 | inactive
42 | CCCCOc1ccc(OCCCN2CCOCC2)cc1 | inactive
43 | CCOC(=O)c1ccc(O)c(O)c1 | inactive
44 | O=C1C(=O)c2ccccc2C(O)=C1C1CCC(c2ccc(Cl)cc2)CC1 (configuration not stated) | inactive
45 | CCC(C)(C)OC | inactive
46 | c1ccc(C[n+]2cccc3ccccc32)cc1 | inactive
47 | CC(CCC(=O)O)C(=O)O (configuration not stated) | inactive
48 | Nc1nnc(-c2ccc([N+](=O)[O-])o2)o1 | inactive
49 | O=C=Nc1cccc(C(F)(F)F)c1 | inactive
50 | OCCOCC#CCOCCO | inactive
51 | COc1ccc(OC(=O)N(CC(=O)O)Cc2ccc(OCCc3nc(-c4ccccc4)oc3C)cc2)cc1 | inactive
52 | c1ccc2c(c1)CCc1ccccc1N2 | inactive
53 | O=C(OCC(O)CO)c1ccccc1Nc1ccnc2cc(Cl)ccc12 (configuration not stated) | inactive
54 | COc1cc(C(=O)NC2CCN(C)CC2)ccc1Nc1ncc2c(n1)N(C1CCCC1)CC(F)(F)C(=O)N2C | 17.9 µM (active)
55 | CCOC(C)=O | inactive
56 | CS(=O)(=O)c1ccc(-c2cn3ccccc3n2)cc1 | inactive
57 | CCOC(=O)OC(C)OC(=O)[C@@H]1N2C(=O)[C@@H](NC(=O)[C@H](N)c3ccccc3)[C@H]2SC1(C)C (some centres not stated) | inactive
58 | CN1C(=O)N(c2ccccc2Br)Cc2cnc(Nc3ccc4c(c3)OCC(CO)O4)nc21 (configuration not stated) | inactive
59 | Cc1ccc(OC(=O)c2ccccc2O)cc1 | inactive

Assay: qHTS RealTime-Glo MT Cell Viability Assay in HepG2 cells - 16 hour (AID 1224885); further: nearly all actives have a fitted effect of over 50% in size
Settings: RealTime-Glo luminescence; series mostly up to 76.8 µM
How it was run: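 qHTS, HepG2, 600 cells/well, RealTime-Glo (NanoLuc + prosubstrate) added with cells; 5 h preincubation; DMSO compound addition; 37 C; luminescence at 0/8/16/24/32/40 h.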

Row | Compound | Potency
60 | O=C1c2ccccc2C(=O)C1c1nc2ccccc2c(Br)c1O | inactive
61 | OC[C@H]1O[C@@H](n2cnc3c(=S)nc[nH]c32)[C@H](O)[C@@H]1O | inactive
62 | Nc1nc2ccc([N+](=O)[O-])cc2s1 | inactive
63 | CC(=O)NC1(c2cccc(F)c2)CCN(CC[C@@]2(c3ccc(Cl)c(Cl)c3)CN(c3ccccc3)C(=O)CO2)CC1 | 43.8 µM (active)
64 | Nc1cccc2c1CN(C1CCC(=O)NC1=O)C2=O (configuration not stated) | inactive
65 | CN1CCCN=C1COC(=O)C(O)(c1ccccc1)C1CCCCC1 (configuration not stated) | inactive
66 | Cc1ccccc1S | inactive
67 | CCCCCCCCCCC(=O)O | inactive
68 | CN1C(=O)c2ccccc2C1=O | inactive
69 | CN1CCCC(n2nc(Cc3ccc(Cl)cc3)c3ccccc3c2=O)CC1 (configuration not stated) | inactive
70 | CC(=O)Nc1ccc(C)cc1C | inactive
71 | CN1C(C(=O)Nc2ccccn2)=C(O)c2sccc2S1(=O)=O | inactive
72 | CCCC(=O)C(=O)O | inactive
73 | CC(=O)Oc1ccc([N+](=O)[O-])cc1CCl | inactive
74 | CCCCOc1ccc(OCCCN2CCOCC2)cc1 | inactive
75 | CCCCN1CCCC1C(=O)Nc1c(C)cc(C)cc1C (configuration not stated) | inactive
76 | CCOC(=O)c1ccc(O)c(O)c1 | inactive

Row | Compound | Potency
77 | CC1=Nc2ccc3ccccc3c2C1(C)C | inactive
78 | O=C1C(=O)c2ccccc2C(O)=C1C1CCC(c2ccc(Cl)cc2)CC1 (configuration not stated) | inactive
79 | CCC(C)(C)OC | inactive
80 | O=C1c2ccccc2C(=O)C1(O)O | inactive
81 | c1ccc(C[n+]2cccc3ccccc32)cc1 | inactive
82 | CC(CCC(=O)O)C(=O)O (configuration not stated) | inactive
83 | O=C=Nc1cccc(C(F)(F)F)c1 | inactive
84 | OCCOCC#CCOCCO | inactive
85 | COc1ccc(OC(=O)N(CC(=O)O)Cc2ccc(OCCc3nc(-c4ccccc4)oc3C)cc2)cc1 | inactive
86 | c1ccc2c(c1)CCc1ccccc1N2 | inactive
87 | O=C(OCC(O)CO)c1ccccc1Nc1ccnc2cc(Cl)ccc12 (configuration not stated) | inactive
88 | CC(CN(C)C)C(C)(O)Cc1ccc(Cl)cc1 (configuration not stated) | inactive
89 | COc1cc(C(=O)NC2CCN(C)CC2)ccc1Nc1ncc2c(n1)N(C1CCCC1)CC(F)(F)C(=O)N2C | 40 µM (active)
90 | CCOC(C)=O | inactive
91 | CCOC(=O)OC(C)OC(=O)[C@@H]1N2C(=O)[C@@H](NC(=O)[C@H](N)c3ccccc3)[C@H]2SC1(C)C (some centres not stated) | inactive
92 | Cc1ccc(OC(=O)c2ccccc2O)cc1 | inactive
